# Experimental data: PMC5540273 (PLoS ONE, 2017)
# Experiments:
# Details in all cases: concentration: 1 μM, replicates: in singlicate; n = 1
# MEK5 = test system: T1, MEK5
# T1 construct: gene MAP2K5
# MEK6 = test system: T2, MEK6
# T2 construct: gene MAP2K6
# MELK = test system: MELK
# MERTK = test system: MERTK
# MET = test system: MET
# MINK = test system: T3, MINK
# T3 construct: gene MINK1
# MKK7 = test system: MKK7
# MKNK1 = test system: MKNK1
# MKNK2 = test system: MKNK2
# MLCK = test system: T4, MLCK
# T4 construct: gene MYLK3
# MLK1 = test system: T5, MLK1
# T5 construct: gene MAP3K9
# MLK2 = test system: MLK2
# MLK3 = test system: MLK3
# MRCKA = test system: MRCKA
# MRCKB = test system: T6, MRCKB
# T6 construct: gene CDC42BPB
# MST1R = test system: MST1R
# MST1 = test system: T7, MST1
# T7 construct: gene STK4
# MST2 = test system: T8, MST2
# T8 construct: gene STK3
# MST3 = test system: T9, MST3
# T9 construct: gene STK24
# MST4 = test system: MST4
# 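Further: KINOMEscan kinase panel screen.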
Compound,%Inh (MEK5) [%],%Inh (MEK6) [%],%Inh (MELK) [%],%Inh (MERTK) [%],%Inh (MET) [%],%Inh (MINK) [%],%Inh (MKK7) [%],%Inh (MKNK1) [%],%Inh (MKNK2) [%],%Inh (MLCK) [%],%Inh (MLK1) [%],%Inh (MLK2) [%],%Inh (MLK3) [%],%Inh (MRCKA) [%],%Inh (MRCKB) [%],%Inh (MST1R) [%],%Inh (MST1) [%],%Inh (MST2) [%],%Inh (MST3) [%],%Inh (MST4) [%]
Cl.c1ccc(-c2ccc3c(Nc4ccc5[nH]ncc5c4)ccnc3c2)nc1 [GW440137],89,0,15,0,0,43,0,5,18,15,0,27,11,9,0,43,0,28,0,3
Oc1cc(Nc2ccnc3cc(I)ccc23)ccc1F [GW552771],96.5,0,0,34,0,55,0,0,14,0,0,13,0,0,0,28,9,0,2,0
O=C(Nc1n[nH]c2nc(-c3ccc(O)cc3)ccc12)C1CC1 [SB-710363],81,0,46,8,0,72,0,43,54,57,0,0,0,0,0,0,0,0,0,9
Cc1occc1-c1ncc(OC[C@@H](N)Cc2c[nH]c3ccccc23)cc1-c1ccc2[nH]nc(C)c2c1.O=C(O)C(F)(F)F [GSK682037],76,13,50,66,45,97.2,17,0,0,39,12,0,28,38,72,41,71,90,55,85
CCn1c(-c2nonc2N)nc2c(C#CC(C)(C)O)nc(OC[C@H](N)c3ccccc3)cc21 [GSK943949],0,0,63,21,0,5,0,5,0,34,0,23,5,0,5,1,0,58,9,7
COc1cc(Nc2nccc(N3CCC(NC(=O)Nc4cccc(C(C)=O)c4)C3)n2)cc(OC)c1OC (stereo not shown) [GSK1379753],99.6,0,0,23,12,0,0,9,62,0,48,0,45,18,0,36,89,31,2,0
CN1CCN(CCCNc2nccc(-c3c(-c4ccc(F)cc4)nn4cc(C(F)(F)F)ccc34)n2)CC1 [GW621581],25,0,0,26,0,17,0,0,1,4,0,22,0,0,0,8,11,0,19,0
Cn1cc(-c2ccc3c(c2)CCN3C(=O)Cc2cccc(F)c2)c2c(N)ncnc21 [GSK2603358],99.9,0,9,49,61,0,32,2,21,16,20,11,37,5,0,49,95.8,69,15,8
CNC(=O)c1ccccc1Nc1nc(Nc2ccc(N3CCOCC3)cc2)ncc1Cl.Cl [GSK1576028],97.6,79,99.8,100,95,72,0,14,82,96.1,97.6,82,86,6,0,92.9,99.1,97.5,61,85
Cl.Cl.NCC(C(=O)Nc1cc(Br)c(-c2ccnc3[nH]ccc23)s1)c1ccccc1 (stereo not shown) [GSK1269851],20,0,45,19,0,8,0,13,99.1,98.7,0,18,11,0,25,47,0,7,0,11
Cc1ccc(F)c(C(=O)Nc2cccc(-c3nn4ccccc4c3-c3ccnc(Nc4cccc(F)c4)n3)c2)c1F [GSK361061],95,18,12,75,58,17,10,21,0,5,14,42,31,22,24,34,34,0,2,15
COc1cccc(NC(=O)NC2CCN(c3ccnc(Nc4cc(OC)c(OC)c(OC)c4)n3)C2)c1 (stereo not shown) [GSK1379763],99.9,0,0,15,0,0,0,36,65,0,48,0,38,11,60,31,0,3,0,0
COc1ccc(Nc2nccc(NCCNC(=O)c3cc4ccccc4s3)n2)cc1 [GSK1379896],33,0,0,24,0,2,0,0,0,0,0,0,14,21,6,40,0,24,0,0
CC(C)c1nc(-c2cccc(NS(=O)(=O)c3c(F)cccc3F)c2F)c(-c2ccnc(Nc3ccc(N4CCOCC4)nc3)n2)s1 [GSK2008607],99.9,59,81,79,85,60,0,12,96,0,96.3,100,92.7,0,0,82,55,0,63,39
Nc1ncc(-c2cccnc2)c2scc(-c3ccc4c(c3)CCN4C(=O)Cc3ccccc3)c12 [GSK683281],99.7,0,100,69,33,41,30,5,15,14,10,11,7,23,79,78,95.8,36,8,13
COc1cccc(C(=O)Nc2cccc(Oc3ccc4nc(NC(=O)C5CC5)cn4n3)c2)c1,98.2,0,35,57,20,63,0,4,0,0,8,0,2,21,0,17,9,0,15,0
Nc1n[nH]c2cnc(-c3ccccc3)cc12 [SB-642124],52,0,28,43,0,53,0,13,8,1,0,0,0,16,3,37,4,8,0,5
COc1cc2c(cc1OCCN1CCNCC1)ncc1c3ccc(C#N)cc3[nH]c21,99.6,0,35,0,5,86,12,100,99,97.5,0,0,0,6,0,9,0,60,12,28
Cn1cc(-c2[nH]c3cc(NC(=O)[C@H](N)C4CCCCC4)cc4c3c2C=NNC4=O)cn1,100,3,60,95.1,5,96.5,0,100,100,84,88,69,83,0,0,15,27,99.1,55,97.5
COC(=O)Nc1nc2cc(Oc3ccc(NC(=O)Nc4cc(C(F)(F)F)ccc4F)cn3)ccc2[nH]1.Cl.Cl [GW681170],51,0,6,95.7,73,18,0,36,88,0,12,0,10,16,0,17,0,0,0,0
